From PubChem BioAssay
The list is not random: actives were taken first. Their share in the collection is about 12%.
G9a block: qHTS Assay for Inhibitors of Histone Lysine Methyltransferase G9a; 350,000 tested, 8.8% active; G9a H3K9 monomethylation, AlphaScreen, 2 h; Histone-lysine N-methyltransferase EHMT2 (Homo sapiens), Q96KQ7; AID 504332, 2011; Potency, µM (highest dose often 102 µM), actives largely listed as inhibitors; note: nearly all actives have a fitted effect of over 75% in size
Target sequence (Q96KQ7 913-1193 limits assumed): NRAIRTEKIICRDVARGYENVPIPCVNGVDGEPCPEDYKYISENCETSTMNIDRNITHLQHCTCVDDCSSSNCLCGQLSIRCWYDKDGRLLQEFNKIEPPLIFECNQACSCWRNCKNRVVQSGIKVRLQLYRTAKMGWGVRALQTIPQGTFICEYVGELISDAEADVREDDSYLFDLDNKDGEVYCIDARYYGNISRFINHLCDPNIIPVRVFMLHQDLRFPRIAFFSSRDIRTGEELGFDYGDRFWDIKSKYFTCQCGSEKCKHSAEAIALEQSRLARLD
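Readings reflect AlphaScreen signal from monomethyl-H3K9 antibody detection. HMT at 20 nM; substrate b-H3K9 500 nM; cofactor SAM 20 uM; 2 h RT reaction; compounds tested as titrations in qHTS with 15 min preincubation.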
HP1b chromo inh: HTS for Inhibitors of HP1-beta Chromodomain Interactions with Methylated Histone Tails | Chromobox protein homolog 1 (Homo sapiens), P83916 | AlphaScreen HP1-beta / biotin-H3K9me3 peptide binding | Potency, µM (titrated, usually from 114 µM), usual class: inhibitors | 390,000 tested, 0.56% active | AID 540317, 2011; note: nearly all actives have a fitted effect of over 70% in size
Target sequence (P83916 whole entry, looked up): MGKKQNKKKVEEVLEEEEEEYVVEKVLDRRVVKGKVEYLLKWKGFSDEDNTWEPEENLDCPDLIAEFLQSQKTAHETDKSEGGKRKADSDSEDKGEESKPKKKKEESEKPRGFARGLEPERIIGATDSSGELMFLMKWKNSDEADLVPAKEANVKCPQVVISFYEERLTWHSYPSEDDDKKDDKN
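AlphaScreen: HP1-beta (50 nM) preformed 30 min with biotin-H3(1-18)K9me3 peptide (50 nM) in PBS pH 7.4, 0.01% Tween-20. Compound added for 30 min at RT, then streptavidin donor/nickel chelate acceptor beads (10 ug/mL) for 30 min.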
Sfp inh: qHTS Assay for Inhibitors of Bacillus subtilis Sfp phosphopantetheinyl transferase (PPTase); AID 1490, 2009; 4'-phosphopantetheinyl transferase ffp (Bacillus subtilis), Q9F4F7; Biochemical Sfp PPTase activity, qHTS; 310,000 tested, 3.5% active; Potency, µM, most hits filed as inhibitors;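 note: the enzyme is Sfp with the accession as filed and its product quenches rhodamine fluorescence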
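Buffer: 50 mM Hepes-Na pH 7.6, 10 mM MgCl2, 0.01% Nonidet P-40, 0.01% BSA. Enzyme 15 nM, pre-exposed to compound 15 min; substrates then added and fluorescence change tracked over 30 min.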
JMJD2A Tudor: qHTS Assay for Inhibitors of JMJD2A-Tudor Domain; Lysine-specific demethylase 4A (Homo sapiens), O75164; AlphaScreen JMJD2A-Tudor / H3K4me3 peptide binding; Potency, µM (doses to about 114 µM), usual class: inhibitors; 390,000 tested, 4.4% active; AID 504339, 2011; note: nearly all actives have a fitted effect of over 50% in size
BAZ2B block: qHTS Assay for Inhibitors of BAZ2B; Bromodomain adjacent to zinc finger domain protein 2B (Homo sapiens), Q9UIF8; AlphaScreen BAZ2B-H3K14Ac peptide displacement; Potency, µM (highest dose often 114 µM), most hits filed as inhibitors; 360,000 tested, 4.4% active; note: nearly all actives have a fitted effect of over 60% in size
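BAZ2B (50 nM) with biotin-H3(5-23)K14Ac peptide (50 nM) in PBS pH 7.4, 0.01% Tween-20, preformed 30 min, then compound 30 min at room temperature; top concentration 110uM. AlphaScreen streptavidin donor/nickel chelate acceptor beads (10 ug/mL final), 20 min dark, signal read.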
L3MBTL1 block: qHTS Assay for the Inhibitors of L3MBTL1. Lethal(3)malignant brain tumor-like protein 1 (Homo sapiens), Q9Y468. AlphaScreen L3MBTL1–H3K9me1 peptide binding. Potency, µM (series often up to 57.1 µM), most hits filed as inhibitors. 230,000 tested, 0.66% active. AID 485360, 2010; note: nearly all actives have a fitted effect of over 60% in size
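L3MBTL1 (50 nM) pre-complexed 30 min with biotinylated H3(1-15)K9me1 peptide (75 nM), then compounds added for 30 min at room temperature; AlphaScreen streptavidin donor/nickel chelate acceptor beads (10 ug/mL final) read after 30 min dark incubation.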
Each line names hits and unclear results; the compound was inactive in the other large screens. Calls come from the whole dose curve; as a rule, active = well fitted curve in the direction sought with a large enough effect; inconclusive = small, poorly fitted or top-dose-only effect, or another doubt; inactive = no such curve, though single readings can be large; an effect the other way counts as inactive or inconclusive.

Cc1cc(C)c(C#N)c(SCCN2CCOCC2)n1	none (no result: G9a block)
C=C(C)C(=O)Nc1cccc(C2=NOC3(C2)C[C@H](C(N)=O)N(C(=O)c2ccccc2)C3)c1 (stereo not given in full)	G9a block inconclusive, HP1b chromo inh inconclusive, JMJD2A Tudor 22µM, BAZ2B block 45µM (no result: L3MBTL1 block)
COc1ccccc1N1CCN(/N=C/c2cc([N+](=O)[O-])ccc2Cl)CC1	G9a block inconclusive, JMJD2A Tudor inconclusive, BAZ2B block 7.9µM
CCOc1cc(/C=C2\C(=O)N(Cc3ccc(C)cc3)C(C)=C2C(=O)OC)ccc1O	G9a block 8.9µM, Sfp inh 18µM, JMJD2A Tudor 25µM, BAZ2B block inconclusive
Oc1ccc(-c2n[nH]c(=S)n2-c2ccc3c(c2)OCCO3)cc1	G9a block 0.71µM, Sfp inh 79µM, JMJD2A Tudor inconclusive, BAZ2B block inconclusive
COC(=O)c1ccc(C(NC(=O)OCc2ccccc2)/C(=C/[C@@H](C)C(=O)Nc2ccc(OC)cc2)c2cccnc2)cc1 (stereo not given in full)	none (no result: G9a block, HP1b chromo inh, JMJD2A Tudor, BAZ2B block, L3MBTL1 block)
COc1ccc(N2CCN(C(=O)c3cc(-c4ccc(C)c(F)c4)on3)CC2)cc1	none (no result: Sfp inh, L3MBTL1 block)
CN(C)CCCNc1nc2sc3c(c2c(=O)n1CCc1ccccc1)CCCCC3	G9a block 45µM, HP1b chromo inh inconclusive, JMJD2A Tudor inconclusive, BAZ2B block inconclusive
Cc1ccc(S(=O)(=O)CC(=O)Nc2nc(C(C)(C)C)cs2)cc1	G9a block 40µM (no result: L3MBTL1 block)
CC(C)N1CCc2c(sc(NC(=O)c3ccc(C(=O)c4ccccc4)cc3)c2C(N)=O)C1	JMJD2A Tudor 56.2µM, BAZ2B block inconclusive (no result: G9a block, L3MBTL1 block)
COc1ccc(-c2nc(CN3CCC(C(=O)NCC4CCCO4)CC3)c(C)o2)cc1OC (stereo not given)	none (no result: L3MBTL1 block)
CN(O)/C=c1/ccc2c(n1)C(=O)C=CC=2	G9a block 10µM, JMJD2A Tudor 20µM, BAZ2B block 7.94µM, L3MBTL1 block 20µM
C=CCNC(=O)/C(=C\c1ccco1)NC(=O)c1ccco1	none
O=[N+]([O-])c1ccc(O)c(/C=N/Nc2ncnc3c2cnn3-c2ccccc2)c1	JMJD2A Tudor 79µM, BAZ2B block inconclusive (no result: L3MBTL1 block)
CN(CCO)c1cc(Sc2nc3ccccc3s2)c2nonc2c1[N+](=O)[O-]	G9a block inconclusive, HP1b chromo inh inconclusive, Sfp inh 25µM, JMJD2A Tudor 22µM
COc1ccc(C2CC2/C(=N/O)c2ccccn2)cc1 (stereo not given)	none
Cc1sc(C(C2C(=O)CC(C)(C)CC2=O)C2C(=O)CC(C)(C)CC2=O)cc1[N+](=O)[O-]	G9a block 7.9µM, Sfp inh 6.3µM, JMJD2A Tudor 28µM, BAZ2B block 56µM
CCOc1ccc(CCNC(=O)c2ccc3c(Cl)c4c(nc3c2)CCCC4)cc1	none (no result: Sfp inh, L3MBTL1 block)
CCOC(=O)C1(CCOc2ccccc2)CCN(Cc2cccc3nonc23)CC1	none
COCCCN1C(=O)C(=O)/C(=C(/O)c2ccc(OC(C)C)cc2)C1c1cccnc1 (stereo not given)	G9a block inconclusive, JMJD2A Tudor inconclusive, BAZ2B block inconclusive
O=C1CSc2ccc(C(=O)Nc3cccc(S(=O)(=O)Nc4ccc(Br)cc4)c3)cc2N1	G9a block inconclusive, Sfp inh 35µM, JMJD2A Tudor inconclusive, BAZ2B block inconclusive
CN(C)CCn1c(=O)n(Cc2ccccc2)c(=O)c2c3c(sc21)CCCCC3	G9a block 50µM, HP1b chromo inh inconclusive, JMJD2A Tudor 40µM, BAZ2B block inconclusive (no result: L3MBTL1 block)
CC(=O)NC(=S)NNC(=O)COc1ccc(Br)cc1	G9a block 1.8µM, JMJD2A Tudor 25µM
Cc1ccc(NC(=S)N(Cc2ccc(Cl)cc2)Cc2ccc(C(=O)O)cc2)cc1Cl	G9a block 39.8µM (no result: L3MBTL1 block)
CCCOP(=O)(c1ccc(N(C)C)cc1)C(O)c1ccc(N(C)C)cc1 (stereo not given)	G9a block 0.71µM, JMJD2A Tudor 8.9µM (no result: L3MBTL1 block)
CC1(C(O)(C#CC[N+]2(C)CCCCC2)c2ccccc2)CCCC1 (stereo not given)	G9a block inconclusive, HP1b chromo inh inconclusive, JMJD2A Tudor inconclusive, BAZ2B block inconclusive
CCOC(=O)CSc1ccc(S(=O)(=O)N2CCCCC2)cc1[N+](=O)[O-]	JMJD2A Tudor inconclusive, BAZ2B block inconclusive
CCO/C=C1/C(=O)N(Cc2ccccc2)C(=O)c2ccccc21	G9a block 14.1µM
Cc1ccc(/C=C/C(=O)N2CCN(S(=O)(=O)c3c(C)c(C)cc(C)c3C)CC2)o1	G9a block 7.94µM, HP1b chromo inh inconclusive, Sfp inh 14.1µM, JMJD2A Tudor 79.4µM, BAZ2B block inconclusive
CC(=O)OCC1=C(C(=O)O)N2C(=O)C(NC(=O)CCn3nc(C(F)(F)F)c(Br)c3C3CC3)C2SC1 (stereo not given)	G9a block 39.8µM (no result: L3MBTL1 block)
O=C(Cn1c(=O)oc2cc(S(=O)(=O)N3CCCC3)ccc21)Nc1ccc(F)cc1F	none (no result: Sfp inh, L3MBTL1 block)
